Measured values reported in publication PMC5540273 (PLoS ONE, 2017).

Key:
Settings in all cases: concentration: 1 μM, replicates: in singlicate; n = 1
[1] = system: T1, TIE2
T1 construct: gene TEK

[2] = system: TLK1
[3] = system: TLK2
[4] = system: TNIK
[5] = system: TNK1
[6] = system: TNK2
[7] = system: TNNI3K
[8] = system: T2, TRKA
T2 construct: gene NTRK1

[9] = system: TRKB
[10] = system: T3, TRKC
T3 construct: gene NTRK3

[11] = system: TRPM6
[12] = system: TSSK1B
[13] = system: TSSK3
[14] = system: TTK
[15] = system: TXK
[16] = system: TYK2(JH1domain-catalytic)
[17] = system: TYK2(JH2domain-pseudokinase)
[18] = system: TYRO3
[19] = system: ULK1
[20] = system: ULK2
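Further: KINOMEscan kinase panel screen.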

Row | Structure (SMILES) | %Inh [1] | %Inh [2] | %Inh [3] | %Inh [4] | %Inh [5] | %Inh [6] | %Inh [7] | %Inh [8] | %Inh [9] | %Inh [10] | %Inh [11] | %Inh [12] | %Inh [13] | %Inh [14] | %Inh [15] | %Inh [16] | %Inh [17] | %Inh [18] | %Inh [19] | %Inh [20]
1 | O=C(NCCNc1ccnc(Nc2ccc(F)cc2)n1)Nc1ccc2c(c1)OCO2 [GSK1379882] | 0% | 22% | 20% | 0% | 0% | 9% | 0% | 4% | 0% | 17% | 26% | 0% | 24% | 15% | 100% | 21% | 28% | 0% | 0% | 0%
2 | O=c1cc(N2CCOCC2)nc2n(Cc3ccc(F)c(Cl)c3)ccn12 [GSK2297099] | 0% | 11% | 22% | 0% | 0% | 10% | 0% | 0% | 0% | 0% | 36% | 0% | 9% | 0% | 0% | 0% | 15% | 0% | 16% | 0%
3 | Nc1nc(-c2ccccc2F)c(-c2ccnc3ccccc23)s1 [GW560459] | 3% | 0% | 0% | 65% | 0% | 3% | 94.1% | 0% | 26% | 31% | 32% | 14% | 10% | 20% | 0% | 7% | 32% | 0% | 0% | 0%
4 | CN1C(=O)C(Nc2cc(Cl)c(O)c(Cl)c2)=C(c2ccc(Cl)cc2)C1=O [SB-404321] | 0% | 0% | 0% | 0% | 22% | 0% | 0% | 52% | 36% | 10% | 0% | 0% | 22% | 0% | 0% | 0% | 13% | 0% | 0% | 0%
5 | COc1cc2nccc(Nc3ccc(OCc4ccc(NC(C)=O)cc4)cc3)c2cc1OC.Cl [GW440135] | 1% | 0% | 0% | 0% | 0% | 16% | 0% | 37% | 0% | 21% | 3% | 0% | 26% | 0% | 6% | 9% | 5% | 0% | 0% | 0%
6 | O=C1NC(=O)C(c2ccccc2)=C1Nc1cccc(O)c1 [SB-390534] | 13% | 26% | 98.4% | 16% | 5% | 0% | 4% | 0% | 0% | 37% | 0% | 0% | 0% | 0% | 14% | 14% | 0% | 0% | 0% | 12%
7 | Cc1ccccc1COc1cc(-n2cnc3cc(Cl)ccc32)sc1C(N)=O [GW813349] | 0% | 0% | 0% | 30% | 12% | 0% | 0% | 0% | 0% | 5% | 0% | 3% | 0% | 2% | 9% | 5% | 5% | 5% | 0% | 0%
8 | COc1cc2ncn(-c3cc(OCc4ccc(S(C)(=O)=O)cc4)c(C(N)=O)s3)c2cc1OC [GW869979] | 0% | 5% | 0% | 37% | 5% | 18% | 0% | 50% | 31% | 44% | 0% | 0% | 22% | 0% | 0% | 17% | 11% | 19% | 6% | 6%
9 | FC(F)(F)c1ccc(-c2ncn(CCCN3CCOCC3)c2-c2ccncc2)cc1 [SB-217780] | 6% | 0% | 0% | 0% | 1% | 0% | 0% | 14% | 0% | 0% | 4% | 0% | 0% | 0% | 10% | 32% | 24% | 0% | 1% | 46%
10 | CCc1nc(-c2cccc(C)c2)c(-c2ccncc2)s1 | 12% | 24% | 0% | 59% | 2% | 0% | 0% | 11% | 0% | 0% | 0% | 0% | 0% | 0% | 0% | 0% | 25% | 0% | 0% | 0%
11 | CCCNC(=O)Nc1ccc(Oc2ncnc3ccn(C)c23)cc1 | 7% | 3% | 0% | 18% | 0% | 0% | 0% | 0% | 0% | 13% | 0% | 0% | 0% | 0% | 0% | 13% | 22% | 0% | 14% | 10%
12 | OCCCNc1nccc(-c2c(-c3cccc(C(F)(F)F)c3)nn3cc(C(F)(F)F)ccc23)n1 [GW630813] | 0% | 6% | 0% | 3% | 0% | 0% | 0% | 0% | 7% | 3% | 0% | 0% | 6% | 0% | 0% | 14% | 13% | 0% | 0% | 0%
13 | Fc1cccc(CSc2nnc(-c3ccc4c(c3)CCO4)o2)c1 | 7% | 0% | 12% | 0% | 0% | 8% | 6% | 3% | 0% | 28% | 0% | 0% | 2% | 2% | 0% | 4% | 12% | 0% | 0% | 9%
14 | COc1cccc(C2=C(Nc3cccc(C(=O)O)c3)C(=O)NC2=O)c1 [SB-390770] | 37% | 7% | 0% | 4% | 0% | 12% | 8% | 56% | 0% | 0% | 15% | 23% | 15% | 0% | 48% | 19% | 0% | 0% | 26% | 6%
15 | CN(C)c1cc(-c2ccc3c(N)n[nH]c3c2)nc(N)n1 [GSK2219329] | 0% | 9% | 0% | 0% | 0% | 1% | 0% | 0% | 0% | 0% | 13% | 0% | 6% | 0% | 97.2% | 14% | 25% | 0% | 0% | 0%
16 | CCCC(=O)Nc1n[nH]c2ncc(-c3cccc4ccccc34)cc12 [SB-642057] | 0% | 32% | 100% | 0% | 0% | 4% | 5% | 0% | 0% | 0% | 48% | 36% | 0% | 0% | 52% | 0% | 38% | 0% | 18% | 1%

Row | Structure (SMILES) | %Inh [1] | %Inh [2] | %Inh [3] | %Inh [4] | %Inh [5] | %Inh [6] | %Inh [7] | %Inh [8] | %Inh [9] | %Inh [10] | %Inh [11] | %Inh [12] | %Inh [13] | %Inh [14] | %Inh [15] | %Inh [16] | %Inh [17] | %Inh [18] | %Inh [19] | %Inh [20]
17 | CCn1c(-c2ccoc2)nc2cnccc21 [SB-733887] | 7% | 0% | 0% | 0% | 0% | 3% | 11% | 0% | 41% | 13% | 52% | 0% | 6% | 0% | 28% | 27% | 50% | 0% | 29% | 4%
18 | Cn1c(=O)c(F)c(Nc2ccc(I)cc2F)c2c(=O)n(OC[C@H](O)CO)cnc21 | 9% | 0% | 0% | 0% | 29% | 0% | 4% | 0% | 0% | 0% | 0% | 0% | 0% | 15% | 23% | 0% | 0% | 2% | 0% | 0%
19 | Cc1ccc(-c2ccc3c(ccc4sc5c(c43)NC[C@@H](C)N=C5N(C)C)n2)cn1 | 0% | 0% | 0% | 2% | 34% | 0% | 0% | 0% | 0% | 0% | 0% | 0% | 0% | 0% | 0% | 0% | 0% | 0% | 0% | 0%
20 | Nc1nc(N)c2nc(-c3ccccc3)[nH]c2n1 [SKF-12778] | 0% | 0% | 0% | 4% | 0% | 13% | 28% | 52% | 9% | 0% | 11% | 0% | 5% | 4% | 25% | 43% | 74% | 0% | 16% | 9%
21 | COC(=O)c1c(-c2ccccc2)c2cc(Br)ccc2c(=O)n1Cc1ccc(S(C)(=O)=O)cc1 | 3% | 14% | 0% | 0% | 0% | 1% | 0% | 0% | 0% | 24% | 2% | 0% | 0% | 31% | 12% | 7% | 15% | 1% | 0% | 13%
22 | COc1cc(OC)cc(-c2cc3cnc(N)nc3nc2NC(=O)NC(C)(C)C)c1 | 18% | 0% | 0% | 0% | 14% | 100% | 0% | 0% | 0% | 0% | 0% | 9% | 0% | 0% | 19% | 0% | 3% | 100% | 0% | 0%
23 | O=C(Nc1n[nH]c2nc(-c3ccccc3)c(Br)cc12)C1CC1 [SB-708998] | 11% | 0% | 0% | 14% | 0% | 10% | 0% | 28% | 0% | 11% | 18% | 25% | 14% | 24% | 14% | 14% | 1% | 0% | 30% | 0%
24 | COc1ccc(-n2cnc3c(N)ncnc32)cc1 [SKF-97236] | 18% | 0% | 0% | 18% | 0% | 0% | 18% | 61% | 9% | 0% | 66% | 11% | 0% | 28% | 12% | 11% | 24% | 0% | 21% | 10%
25 | COc1ccc(-c2cc3c(C)nc(N)nc3n([C@H]3CC[C@H](O)CC3)c2=O)cn1 | 0% | 0% | 0% | 0% | 0% | 0% | 0% | 0% | 0% | 0% | 0% | 0% | 0% | 0% | 0% | 0% | 0% | 0% | 0% | 0%
26 | COC(=O)c1c(-c2ccccc2)c2cc(C)ccc2c(=O)n1Cc1ccccc1 | 0% | 9% | 0% | 0% | 0% | 0% | 0% | 0% | 0% | 0% | 0% | 0% | 0% | 5% | 0% | 0% | 0% | 0% | 0% | 0%
27 | CCC(=O)c1c(-c2ccccc2)c2cc(Cl)ccc2c(=O)n1Cc1ccc(C(=O)O)cc1 | 0% | 0% | 0% | 0% | 0% | 0% | 0% | 0% | 0% | 0% | 0% | 0% | 0% | 0% | 0% | 0% | 0% | 0% | 0% | 2%
28 | COc1cccc(C2=C(N(C)c3ccccc3)C(=O)NC2=O)c1 [SB-334865] | 0% | 4% | 4% | 0% | 0% | 19% | 11% | 0% | 0% | 23% | 26% | 0% | 7% | 0% | 22% | 12% | 42% | 0% | 19% | 0%
29 | COc1cc2ncn(-c3cc(OCCCc4ccccc4)c(C(N)=O)s3)c2cc1OC [GSK205189] | 0% | 0% | 0% | 22% | 12% | 7% | 0% | 55% | 0% | 24% | 0% | 0% | 10% | 12% | 0% | 0% | 0% | 0% | 2% | 0%
30 | CCC(=O)c1c(-c2ccccc2)c2cc(Cl)ccc2c(=O)n1Cc1cc(S(C)(=O)=O)n(CCC(C)(C)O)n1 | 5% | 1% | 0% | 2% | 28% | 0% | 13% | 0% | 0% | 31% | 18% | 0% | 1% | 4% | 18% | 0% | 6% | 0% | 0% | 7%
31 | COc1cccc(-n2cnc3c(N)ncnc32)c1 [SKF-97416] | 0% | 2% | 19% | 15% | 0% | 0% | 0% | 45% | 48% | 33% | 65% | 0% | 21% | 44% | 11% | 83% | 40% | 0% | 45% | 39%
